Assay [1] concerns MCC-26. As to the kind of experiment: qHTS assay to identify novel small-molecules to repurpose for Merkel cell carcinoma treatment (AID 1296009). Note: nearly all actives have a fitted effect of over 60% in size. The following applies: MCC and control cell lines, CellTiter-Glo viability, 72 h; series mostly up to 46 µM. The method in brief:
(§1)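 qHTS format: cells treated with library compounds in DMSO across 8 (NPC) or 11 (MIPE) concentrations. Readout after 72 hr at 37 degree celsius was CellTiter-Glo luminescence.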

The test system of assay [2] is MKL-1. The description is as above. As to conditions: MCC and control cell lines, CellTiter-Glo viability, 72 h; series mostly up to 46 µM. The essentials:
as §1

Assay [3] concerns MKL-2. The assay is described as above. The following applies: MCC and control cell lines, CellTiter-Glo viability, 72 h; series mostly up to 46 µM. The essentials:
as §1

Assay [4] has as its system UISO. The description is as above. As to conditions: MCC and control cell lines, CellTiter-Glo viability, 72 h; series mostly up to 46 µM. The essentials:
as §1

Assay [5] concerns WaGa. The assay is described as above. As to conditions: MCC and control cell lines, CellTiter-Glo viability, 72 h; series mostly up to 46 µM. The method in brief:
as §1

Assay [6] relates to C33A. The assay is described as follows: Primary qHTS to identify gynecologic anti-cancer compounds using libraries of approved drugs and bioactive compounds (AID 1345084). Note: nearly all actives have a fitted effect of over 55% in size. Note: potency is the fitted concentration of half-maximal effect. As to conditions: Gynecologic cancer cell panel viability, ATPlite luminescence, 48 h; series mostly up to 57.5 µM. The method in brief:
(§2)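 Cells, 1,000 per well, plated 16 h, then exposed 48 h at 37 C to compounds. Viability by ATPlite luminescence after 15 min at room temperature.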

The subject of assay [7] is CAOV3. Described as above. The following applies: Gynecologic cancer cell panel viability, ATPlite luminescence, 48 h; series mostly up to 57.5 µM. The essentials: as §2
In assay [8] the test system is CASKI. The description is as above. The following applies: Gynecologic cancer cell panel viability, ATPlite luminescence, 48 h; series mostly up to 57.5 µM. The method in brief: as §2
In assay [9] the test system is Es-2. The description is as above. As to conditions: Gynecologic cancer cell panel viability, ATPlite luminescence, 48 h; series mostly up to 57.5 µM. The method in brief: as §2
Assay [10] concerns NIH3T3. As to the kind of experiment: qHTS assay to identify novel small-molecules to repurpose for Merkel cell carcinoma treatment (AID 1296009). Note: nearly all actives have a fitted effect of over 60% in size. As to conditions: MCC and control cell lines, CellTiter-Glo viability, 72 h; at 44.8 µM (top of the series) unless noted. The essentials: as §1

Molecules are shown by their SMILES. Results filed as inconclusive are left out. Activity calls are given as the source filed them. Calls come from the whole dose curve; as a rule, active = well fitted curve in the direction sought with a large enough effect; inconclusive = small, poorly fitted or top-dose-only effect, or another doubt; inactive = no such curve, though single readings can be large; an effect the other way counts as inactive or inconclusive.

On to `[N-]=[N+]=CC(=O)OC[C@H](N)C(=O)O`, for which the Potency result in assay [1], in assay [2], in [3], in [4], in assay [5] and in assay [6] was “inactive” throughout. Moreover, in assay [9], the Potency result was “inactive”. Also, the compound was classed as inactive in [7] and in assay [8].
On to `CCC(C)(C)c1ccc(O)cc1`, for which the Potency result in [1], in assay [2], in assay [3], in [4], in assay [5] and in assay [6] was “inactive” each time. In addition, the Potency entry in [9] is “inactive”. The outcome in assay [7] and in assay [8] was inactive.
On to `COP(=S)(OC)Oc1ccc(S(=O)(=O)N(C)C)cc1`, for which the Potency entry in [1], in [2], in [3], in assay [4], in [5] and in assay [6] was “inactive” in each case. In assay [9], the Potency entry is “inactive”. Besides, the result in assay [7] and in assay [8] was inactive.
Consider `CCc1cc2c(s1)-n1c(C)nnc1CN=C2c1ccccc1Cl`, for which the Potency result in [1], in [2], in assay [3], in assay [4], in assay [5] and in assay [6] was “inactive” throughout. The Potency entry in [9] is “inactive”. The compound was classed as inactive in [10], in assay [7] and in [8].
As for `C=C(C)[C@H]1CN[C@H](C(=O)O)[C@H]1CC(=O)O`, the Potency entry in assay [1], in [2], in assay [3], in [4], in [5] and in assay [6] was “inactive” each time. In addition, the Potency result in [9] is “inactive”. Besides, the compound was classed as inactive in [10], in [7] and in [8].
For `CC(C)NC(C)C`, the Potency entry in assay [1], in assay [2], in assay [3], in [4], in assay [5] and in assay [6] was “inactive” in each case. Moreover, in [9], the Potency result is “inactive”. Also, the outcome in assay [10], in assay [7] and in assay [8] was inactive.
As to `ClCCN1CCCC1`, the Potency result in assay [1], in [2], in [3], in [4], in assay [5] and in assay [6] was “inactive” each time. The Potency entry in assay [9] was “inactive”. Also, the compound was classed as inactive in assay [10], in assay [7] and in assay [8].
Consider `CCN[C@@H](C)Cc1cccc(C(F)(F)F)c1`, for which the Potency result in assay [1], in [2], in assay [3], in [4], in [5] and in assay [6] was “inactive” in each case. Besides, the Potency entry in assay [9] is “inactive”. Further, the outcome in assay [7] and in [8] was inactive.
Take `CCC(C)C(C)(COC(N)=O)COC(N)=O` (stereo not given): the Potency entry in assay [1], in [2], in assay [3], in assay [4], in assay [5] and in [6] was “inactive” throughout. Further, the Potency entry in assay [9] was “inactive”. Further, the outcome in assay [10], in assay [7] and in assay [8] was inactive.
As for `O=C1c2ccccc2C(=O)c2ccccc21`, the Potency result in [1], in [2], in assay [3], in [4], in [5] and in [6] was “inactive” each time. Moreover, the Potency result in [9] was “inactive”. In addition, the outcome in assay [7] and in assay [8] was inactive.
As for `O=c1[nH]c2ccccc2n1C1CCNCC1`, the Potency result in assay [1], in [2], in [3], in [4], in assay [5] and in assay [6] was “inactive” in each case. Moreover, in [9], the Potency result is “inactive”. The outcome in [10], in [7] and in assay [8] was inactive.
`O=P1(N(CCCl)CCCl)NCCCO1` (stereo not given): the Potency entry in assay [1], in assay [2], in [3], in assay [4], in assay [5] and in assay [6] was “inactive” each time. Moreover, in assay [9], the Potency result was “inactive”. Moreover, the compound was classed as inactive in assay [7] and in assay [8].
Consider `C[C@H](N)C(=O)c1ccccc1`, for which the Potency result in [1], in assay [2], in assay [3], in [4], in [5] and in assay [6] was “inactive” in each case. The Potency entry in assay [9] was “inactive”. The compound was called inactive in assay [7] and in assay [8].
As for `CC(=O)C1CCOC1=O` (stereo not given), the Potency result in assay [1], in assay [2], in assay [3], in assay [4], in [5] and in assay [6] was “inactive” throughout. Moreover, in [9], the Potency result is “inactive”. Also, the compound was classed as inactive in assay [10], in assay [7] and in [8].
With `COc1cc(OC)c(OC)cc1C=O`, the Potency result in [1], in [2], in assay [3], in assay [4], in assay [5] and in assay [6] was “inactive” in each case. Also, the Potency entry in [9] is “inactive”. The compound was called inactive in assay [7] and in [8].
With `CNC(C)(C)Cc1ccccc1`, the Potency entry in [1], in [2], in assay [3], in assay [4], in assay [5] and in assay [6] was “inactive” throughout. For the same compound, in [9], the Potency result is “inactive”. Besides, the compound was called inactive in assay [7] and in [8].
In the case of `CCC1(CC)C(=O)C=CNC1=O`, the Potency entry in assay [1], in [2], in assay [3], in assay [4], in assay [5] and in [6] was “inactive” throughout. In addition, in assay [9], the Potency result was “inactive”. The call in [7] and in assay [8] was inactive.
Regarding `CC(C(=O)c1ccccc1)N(C)C` (stereo not given), the Potency entry in assay [1], in [2], in assay [3], in assay [4], in assay [5] and in assay [9] was “inactive” each time. Further, the call in [7] and in assay [8] was inactive.
Turning to `CCCCCCCCCC(=O)O[C@H]1CC[C@H]2[C@@H]3CCC4=CC(=O)CC[C@@H]4[C@H]3CC[C@]12C`, the Potency entry in assay [1], in assay [2], in assay [3], in [4], in [6] and in [9] was “inactive” throughout. For the same compound, the result in assay [7] and in assay [8] was inactive.
Turning to `O=C(CCCN1CCC2(CC1)C(=O)NCN2c1ccccc1)c1ccc(F)cc1`, the Potency entry in assay [2], in assay [3], in assay [4], in [5], in assay [6] and in assay [9] was “inactive” each time. Moreover, the call in assay [10], in assay [7] and in assay [8] was inactive.
`COc1cc(CC(C)N)cc(OC)c1OC` (stereo not given): the Potency result in [1], in assay [2], in [3], in assay [4] and in [5] was “inactive” in each case. In addition, the call in assay [7] and in assay [8] was inactive. In addition, the Potency in assay [9] was 15.8 µM (active).
For `C[C@]12CC[C@@H]3c4ccc(OC(=O)N(CCCl)CCCl)cc4CC[C@H]3[C@@H]1CC[C@@H]2OP(=O)(O)O`, the Potency result in [1], in assay [2], in assay [3], in [4], in [5] and in assay [6] was “inactive” each time. Moreover, the Potency result in assay [9] is “inactive”. For the same compound, the outcome in assay [7] and in [8] was inactive.
Consider `CN1CC[C@]23c4c5ccc(O)c4O[C@H]2[C@@H](O)C=C[C@H]3[C@H]1C5`, for which the Potency result in assay [1], in assay [6] and in assay [9] was “inactive” in each case. Besides, the result in assay [7] and in [8] was inactive.
On to `CN1CCC(O)(c2ccc(F)cc2)C(C(=O)c2ccc(F)cc2)C1` (stereo not given), for which the Potency entry in [1], in assay [2], in assay [4], in assay [5], in assay [6] and in [9] was “inactive” throughout. For the same compound, the result in assay [7] and in assay [8] was inactive.

Source of the values: PubChem BioAssay (NCATS).
